Consider one compound from the supplement of paper PMC11732987, “Enantioselective OTUD7B fragment discovery through chemoproteomics screening and high-throughput optimisation” (Communications Chemistry, 2025).

Holding throughout (experiment): log2 ratio of Biotin-Ahx-Ub-VS probe labelling (fragment/DMSO); higher = less target engagement (more negative = stronger competition), active = hit call of the paper (q ≤ 0.05, log2 ratio ≤ -1)
Details in all cases: compound concentration: 200 uM; treatment time: 3 h

For one assay, the target named is T1, OTUD6B (UniProt Q8N6M0).
T1 sequence (whole entry): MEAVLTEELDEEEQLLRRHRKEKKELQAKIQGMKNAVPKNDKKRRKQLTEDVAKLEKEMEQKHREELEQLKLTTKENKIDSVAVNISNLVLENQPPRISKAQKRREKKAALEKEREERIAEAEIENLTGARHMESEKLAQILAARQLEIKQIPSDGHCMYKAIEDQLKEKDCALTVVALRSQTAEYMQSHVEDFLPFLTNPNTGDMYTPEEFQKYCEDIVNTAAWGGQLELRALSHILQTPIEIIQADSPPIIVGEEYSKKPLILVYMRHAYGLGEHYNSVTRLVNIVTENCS
The method, boiled down:
(§1)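 The table lists average log2 ratios of fragment over vehicle, from an unpaired t-test on global-median-normalised Spectronaut label-free quantities. Proteins with ≥2 unique peptides were used. Samples were HEK293T lysate (495 µg) treated in triplicate with fragment at 200 µM or vehicle for 3 h, then with Biotin-Ahx-Ub-VS (0.5 µM final) for 1 h, with labelled DUBs NeutrAvidin-enriched and run by diaPASEF LC-MS/MS.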

The target in another assay is T2, OTUD7B (UniProt Q6GQQ9).
T2 sequence (whole entry): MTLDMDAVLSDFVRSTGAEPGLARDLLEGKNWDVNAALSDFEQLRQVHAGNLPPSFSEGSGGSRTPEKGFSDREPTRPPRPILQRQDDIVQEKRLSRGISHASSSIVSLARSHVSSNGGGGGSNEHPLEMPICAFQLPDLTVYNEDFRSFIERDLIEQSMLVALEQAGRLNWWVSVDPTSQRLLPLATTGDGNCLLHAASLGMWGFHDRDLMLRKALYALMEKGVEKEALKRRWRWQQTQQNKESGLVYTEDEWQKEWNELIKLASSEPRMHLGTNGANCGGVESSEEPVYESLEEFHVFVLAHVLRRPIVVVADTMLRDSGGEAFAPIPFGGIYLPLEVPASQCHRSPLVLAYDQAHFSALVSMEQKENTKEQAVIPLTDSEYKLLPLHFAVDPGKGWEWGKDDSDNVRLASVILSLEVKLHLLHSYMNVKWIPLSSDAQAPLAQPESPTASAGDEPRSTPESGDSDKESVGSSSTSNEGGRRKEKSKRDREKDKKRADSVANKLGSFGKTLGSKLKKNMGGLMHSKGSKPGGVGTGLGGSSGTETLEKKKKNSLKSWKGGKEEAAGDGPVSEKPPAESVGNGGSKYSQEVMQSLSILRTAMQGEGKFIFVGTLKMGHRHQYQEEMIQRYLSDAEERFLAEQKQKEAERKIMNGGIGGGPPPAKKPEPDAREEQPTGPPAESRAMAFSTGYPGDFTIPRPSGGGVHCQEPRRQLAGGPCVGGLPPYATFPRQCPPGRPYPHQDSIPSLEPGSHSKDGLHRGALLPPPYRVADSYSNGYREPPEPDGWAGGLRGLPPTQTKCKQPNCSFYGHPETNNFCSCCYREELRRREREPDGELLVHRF
The method, boiled down: as §1

The target in another assay is PRPF8 (UniProt Q6P2Q9). The gist of the method: as §1
The target in another assay is T3, PSMD7 (UniProt P51665).
T3 sequence (whole entry): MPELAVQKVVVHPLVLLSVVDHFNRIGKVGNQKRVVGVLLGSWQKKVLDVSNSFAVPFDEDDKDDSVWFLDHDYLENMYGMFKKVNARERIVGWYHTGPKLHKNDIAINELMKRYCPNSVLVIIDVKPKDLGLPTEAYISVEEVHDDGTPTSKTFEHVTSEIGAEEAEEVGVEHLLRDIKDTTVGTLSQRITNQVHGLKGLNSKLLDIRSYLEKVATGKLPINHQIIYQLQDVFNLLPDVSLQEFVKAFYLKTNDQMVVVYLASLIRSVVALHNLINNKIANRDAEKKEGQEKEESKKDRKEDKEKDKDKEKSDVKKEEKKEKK
The gist of the method: as §1

Another assay deals with UCHL1 (UniProt P09936). The method, boiled down: as §1
The next assay concerns the target T4, UCHL3 (UniProt P15374).
T4 sequence (whole entry): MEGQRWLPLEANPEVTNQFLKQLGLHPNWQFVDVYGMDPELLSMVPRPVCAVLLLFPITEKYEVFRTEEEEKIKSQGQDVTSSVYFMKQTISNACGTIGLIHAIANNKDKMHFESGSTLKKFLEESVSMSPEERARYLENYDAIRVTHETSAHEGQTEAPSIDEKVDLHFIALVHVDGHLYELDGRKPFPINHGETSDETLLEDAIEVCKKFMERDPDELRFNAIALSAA
The gist of the method: as §1

In a further assay the target is T5, UCHL5 (UniProt Q9Y5K5).
T5 sequence (whole entry): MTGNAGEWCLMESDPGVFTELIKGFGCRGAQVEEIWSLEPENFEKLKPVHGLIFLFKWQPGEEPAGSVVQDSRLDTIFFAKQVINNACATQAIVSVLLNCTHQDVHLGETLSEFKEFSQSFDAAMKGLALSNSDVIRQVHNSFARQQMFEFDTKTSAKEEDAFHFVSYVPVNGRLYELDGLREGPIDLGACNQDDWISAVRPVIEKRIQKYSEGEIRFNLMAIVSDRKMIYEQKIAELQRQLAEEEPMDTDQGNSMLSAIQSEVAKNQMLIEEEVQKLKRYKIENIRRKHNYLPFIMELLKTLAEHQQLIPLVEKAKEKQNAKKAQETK
The gist of the method: as §1

The target in another assay is USP10 (UniProt Q14694). The method, boiled down:
as §1

The target of a further assay is T6, USP15 (UniProt Q9Y4E8).
T6 sequence (whole entry): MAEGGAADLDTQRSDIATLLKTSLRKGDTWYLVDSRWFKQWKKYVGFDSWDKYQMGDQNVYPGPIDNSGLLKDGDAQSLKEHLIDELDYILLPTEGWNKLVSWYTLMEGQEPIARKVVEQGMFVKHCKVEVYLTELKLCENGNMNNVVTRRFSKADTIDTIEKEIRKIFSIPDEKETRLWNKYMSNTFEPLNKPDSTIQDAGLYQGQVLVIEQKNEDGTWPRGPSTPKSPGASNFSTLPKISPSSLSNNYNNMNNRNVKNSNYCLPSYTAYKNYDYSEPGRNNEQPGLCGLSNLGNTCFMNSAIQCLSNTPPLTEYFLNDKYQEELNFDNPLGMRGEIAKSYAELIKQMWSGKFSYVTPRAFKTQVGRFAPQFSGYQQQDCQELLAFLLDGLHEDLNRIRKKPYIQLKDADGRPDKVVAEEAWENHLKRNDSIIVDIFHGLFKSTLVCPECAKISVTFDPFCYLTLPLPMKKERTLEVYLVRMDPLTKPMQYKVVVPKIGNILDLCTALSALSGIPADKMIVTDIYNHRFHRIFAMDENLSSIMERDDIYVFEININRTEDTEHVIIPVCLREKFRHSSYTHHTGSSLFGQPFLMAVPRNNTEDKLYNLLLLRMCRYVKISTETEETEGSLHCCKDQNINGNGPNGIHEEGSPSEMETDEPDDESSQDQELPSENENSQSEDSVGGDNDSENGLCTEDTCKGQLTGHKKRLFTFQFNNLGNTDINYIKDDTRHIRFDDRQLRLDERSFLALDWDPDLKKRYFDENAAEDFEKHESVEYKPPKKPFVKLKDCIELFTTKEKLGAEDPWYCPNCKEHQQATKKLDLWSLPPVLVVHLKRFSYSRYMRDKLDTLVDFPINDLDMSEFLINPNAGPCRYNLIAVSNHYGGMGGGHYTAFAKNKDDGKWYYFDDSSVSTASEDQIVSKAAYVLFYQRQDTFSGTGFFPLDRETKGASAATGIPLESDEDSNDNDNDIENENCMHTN
The method, boiled down: as §1

The target of a further assay is USP16 (UniProt Q9Y5T5). The gist of the method:
as §1

The structures appear in SMILES notation. Values without a mark were called inactive.

Sequence of USP16 (Q9Y5T5 whole entry, looked up): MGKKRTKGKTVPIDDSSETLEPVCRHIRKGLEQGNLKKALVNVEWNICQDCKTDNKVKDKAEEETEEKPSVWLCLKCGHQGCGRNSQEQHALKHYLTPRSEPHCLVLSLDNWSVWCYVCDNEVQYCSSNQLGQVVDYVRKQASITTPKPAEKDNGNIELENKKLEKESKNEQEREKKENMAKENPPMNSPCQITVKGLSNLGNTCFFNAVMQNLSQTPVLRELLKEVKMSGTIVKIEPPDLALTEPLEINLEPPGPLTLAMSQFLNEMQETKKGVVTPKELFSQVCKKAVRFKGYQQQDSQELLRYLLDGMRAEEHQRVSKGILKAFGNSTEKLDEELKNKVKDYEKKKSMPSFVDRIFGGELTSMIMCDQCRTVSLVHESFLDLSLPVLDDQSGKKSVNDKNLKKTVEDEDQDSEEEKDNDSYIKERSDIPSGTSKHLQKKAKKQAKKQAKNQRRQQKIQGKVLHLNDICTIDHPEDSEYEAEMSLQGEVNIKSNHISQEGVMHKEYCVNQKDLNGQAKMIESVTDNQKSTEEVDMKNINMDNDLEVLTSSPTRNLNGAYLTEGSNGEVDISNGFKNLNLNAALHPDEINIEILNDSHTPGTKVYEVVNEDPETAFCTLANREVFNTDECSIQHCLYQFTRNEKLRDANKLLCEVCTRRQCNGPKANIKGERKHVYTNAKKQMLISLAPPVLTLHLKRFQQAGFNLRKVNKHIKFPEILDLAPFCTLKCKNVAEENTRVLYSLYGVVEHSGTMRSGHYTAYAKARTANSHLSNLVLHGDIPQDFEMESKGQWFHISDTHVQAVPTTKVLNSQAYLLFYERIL
Sequence of USP10 (Q14694 whole entry): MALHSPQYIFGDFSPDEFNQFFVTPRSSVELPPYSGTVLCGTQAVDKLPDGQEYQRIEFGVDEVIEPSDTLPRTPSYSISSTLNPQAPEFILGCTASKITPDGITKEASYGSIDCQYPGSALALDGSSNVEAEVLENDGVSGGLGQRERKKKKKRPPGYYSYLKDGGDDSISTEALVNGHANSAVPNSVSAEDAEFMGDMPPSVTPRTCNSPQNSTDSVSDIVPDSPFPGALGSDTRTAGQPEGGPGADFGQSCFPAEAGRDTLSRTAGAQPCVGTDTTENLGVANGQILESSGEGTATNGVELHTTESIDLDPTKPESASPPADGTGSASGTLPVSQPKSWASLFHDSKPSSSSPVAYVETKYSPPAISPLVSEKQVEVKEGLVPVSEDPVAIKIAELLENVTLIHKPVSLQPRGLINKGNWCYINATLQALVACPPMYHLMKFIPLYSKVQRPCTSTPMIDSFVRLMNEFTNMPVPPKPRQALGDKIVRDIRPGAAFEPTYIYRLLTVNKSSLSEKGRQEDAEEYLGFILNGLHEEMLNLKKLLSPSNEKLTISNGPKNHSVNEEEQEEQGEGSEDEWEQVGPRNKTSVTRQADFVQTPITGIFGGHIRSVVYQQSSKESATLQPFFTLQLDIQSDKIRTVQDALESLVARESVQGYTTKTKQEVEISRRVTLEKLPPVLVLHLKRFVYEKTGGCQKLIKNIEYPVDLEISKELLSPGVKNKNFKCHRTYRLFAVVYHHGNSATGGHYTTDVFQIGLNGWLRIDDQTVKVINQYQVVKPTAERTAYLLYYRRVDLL
Sequence of UCHL1 (P09936 whole entry, looked up): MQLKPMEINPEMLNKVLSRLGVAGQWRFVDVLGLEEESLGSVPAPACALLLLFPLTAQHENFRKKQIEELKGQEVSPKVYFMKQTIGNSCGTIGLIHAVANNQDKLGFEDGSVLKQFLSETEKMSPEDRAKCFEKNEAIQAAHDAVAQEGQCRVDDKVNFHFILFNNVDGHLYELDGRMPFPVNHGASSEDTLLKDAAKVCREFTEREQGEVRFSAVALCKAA

In the case of `CC1CN(c2ccc(NC(=O)CCl)cc2)CC(C)O1` (stereo not given), the “log2 ratio of Biotin-Ahx-Ub-VS probe labelling” value is -0.241 with OTUD6B; -0.313 with OTUD7B; 0.0099 with PRPF8; -0.00447 with PSMD7; -1.48 (active) with UCHL1; 0.00853 in the assay with UCHL3. Also, the “log2 ratio of Biotin-Ahx-Ub-VS probe labelling” value with UCHL5 is -0.366; with USP10 it was -0.118; in the assay with USP15, -0.153; with USP16, -0.987.
